We go through eight compounds from PubChem BioAssay (Tox21).

Values without a mark were called inactive. Records with an inconclusive call do not appear. Calls of active or inactive are those of the source. Unless noted, the call rests on the fitted dose curve.

Assay [1] in a line: Nuclear factor erythroid 2-related factor 2/antioxidant responsive element (Nrf2/ARE) small molecule agonists: qHTS cell viability counter screen in human keratinocytes (AID 1919968; active means well fitted curve in the direction sought with a large enough effect in the repeat runs; an effect the other way counts as inactive or inconclusive; further: nearly all actives have a fitted effect of over 55% in size; further: potency means the concentration at half of the fitted maximal effect). The method, boiled down: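 Measured as CellTiter-Fluor fluorescence, this readout tracks cytotoxicity in the same wells as the ARE-luciferase screen. HaCaT reporter cells (1,500/well) received compounds after a 5 h pre-incubation and were exposed for 23 h.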

The target of assay [2] is Gonadotropin-releasing hormone receptor (Homo sapiens) (UniProt P30968). Kind of assay: Human gonadotropin-releasing hormone receptor (GnRHR) small molecule agonists, calcium flux assay in GnRHR-HEK293 cells (AID 1920063). Further: nearly all actives have a fitted effect of over 35% in size. The method, boiled down: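 Fluorescence kinetics (480 nm excitation, 540 nm emission; 3 min, 1 s steps) report calcium mobilisation in human GnRHR-HEK293 cells in agonist mode. Dye incubation: 1 h, 37 C.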
Sequence of Gonadotropin-releasing hormone receptor (Homo sapiens) (P30968 whole entry, looked up): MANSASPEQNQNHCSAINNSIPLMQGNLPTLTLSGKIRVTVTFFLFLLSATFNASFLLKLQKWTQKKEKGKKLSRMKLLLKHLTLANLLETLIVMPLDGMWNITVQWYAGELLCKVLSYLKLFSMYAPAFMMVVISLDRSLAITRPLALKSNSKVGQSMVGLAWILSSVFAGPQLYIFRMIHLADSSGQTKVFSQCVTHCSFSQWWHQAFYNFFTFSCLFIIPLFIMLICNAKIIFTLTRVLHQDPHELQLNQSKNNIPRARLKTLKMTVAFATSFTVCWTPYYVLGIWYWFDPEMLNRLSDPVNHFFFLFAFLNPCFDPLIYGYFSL

The target in assay [3] is KiSS-1 receptor (Homo sapiens) (UniProt Q969F8). Kind of assay: Human kisspeptin (KISS1R) small molecule agonists, calcium flux assay in KISS1R-HEK293 cells (AID 1920064; active means well fitted curve in the direction sought with a large enough effect in the repeat runs; an effect the other way counts as inactive or inconclusive). The method, boiled down: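 Measures KISS1R agonism through calcium-sensitive dye fluorescence in stably transfected HEK293 cells, read for 3 min after pin-tool compound delivery; 15-point titrations in triplicate.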
Sequence of KiSS-1 receptor (Homo sapiens) (Q969F8 whole entry, looked up): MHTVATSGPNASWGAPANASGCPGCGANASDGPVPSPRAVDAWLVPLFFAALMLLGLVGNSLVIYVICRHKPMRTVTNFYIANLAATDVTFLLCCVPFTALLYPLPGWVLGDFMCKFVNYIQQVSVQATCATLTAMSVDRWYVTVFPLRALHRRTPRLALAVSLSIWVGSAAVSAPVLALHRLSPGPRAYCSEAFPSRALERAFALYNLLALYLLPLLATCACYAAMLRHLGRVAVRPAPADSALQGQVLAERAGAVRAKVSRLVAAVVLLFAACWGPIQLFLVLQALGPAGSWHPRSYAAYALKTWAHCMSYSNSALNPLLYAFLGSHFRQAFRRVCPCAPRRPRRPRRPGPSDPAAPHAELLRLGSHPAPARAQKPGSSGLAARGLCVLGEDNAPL

A short description of assay [4]: G protein-coupled receptor (GPCR) small molecule agonists, calcium flux assay: HEK293 wild type cell line counter screen (AID 1920065). The method, boiled down: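 Readout: fluorescence at 480 nm excitation/540 nm emission, sampled at 1 s intervals for 3 min. Cells had been cultured 18 h, then dye-loaded 1 h at 37 C before compound or ATP addition.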
Assay [5] is described as follows: p53 small molecule agonists, cell-based qHTS assay with human liver microsomes (AID 1963577).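 Further: p53 response element beta-lactamase reporter cells with liver microsomes plus NADPH.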 In short, it runs like this:
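HLM-supplemented p53RE-bla reporter assay: 16 h compound exposure at 37 C, microsomes and NADPH each 0.5 mg/mL final, read by fluorescence intensity.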

Assay [6] in a line: p53 small molecule agonists, cell-based qHTS assay with rat liver microsomes (AID 1963578). In short, it runs like this:
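Quantitative HTS of the Tox21 10K library: p53RE-bla cells, rat liver microsomes plus NADPH at 0.5 mg/mL final each, 16 h at 37 C, beta-lactamase fluorescence detection.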

Assay [7] in a line: p53 small molecule agonists, cell-based qHTS assay with human liver microsomes: qHTS cell viability counter screen (AID 1963579). Further: nearly all actives have a fitted effect of over 45% in size. In short, it runs like this:
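Viability of p53RE-bla cells is measured as CellTiter-Glo luminescence following a 16 h, 37 C incubation with compound, liver microsomes from human donors and NADPH.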

Assay [8] is described as follows: p53 small molecule agonists, cell-based qHTS assay: qHTS cell viability counter screen (AID 1963581). Further: nearly all actives have a fitted effect of over 45% in size. The method, boiled down: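 In the same plates used for the p53 bla reporter, HCT-116 cells given compounds for 16 h at 37 C received CellTiter-Glo; luminescence was recorded 30 min later at room temperature.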
A short description of assay [9]: p53 small molecule agonists, cell-based qHTS assay (AID 1963582; active means well fitted activation curve with a large enough effect in the signal ratio in the repeat runs, not every such curve was filed as active; the % refers to the signal ratio; further: potency means the concentration at half of the fitted maximal effect). The method, boiled down: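 Compounds are pin-transferred in DMSO onto p53RE-bla cells and incubated 16 h at 37 C. The B/G FRET beta-lactamase substrate is then applied for 2 h at RT and fluorescence recorded.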
Assay [10] has as its target 5-hydroxytryptamine receptor 2A (Homo sapiens) (UniProt P28223). The experiment in a line: 5-hydroxytryptamine receptor 2A (HTR2A) small molecule antagonists, cell-based qHTS assay (AID 1963586). Further: nearly all actives have a fitted effect of over 45% in size. The method, boiled down: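 Antagonist-mode intracellular calcium assay: DOI (4 nM) added after 5 min compound pre-incubation at room temperature to dye-loaded HTR2A-CHO cells. Fluorescence followed for 3 min, sampled every second.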

Assay [11] has the same target. Kind of assay: 5-hydroxytryptamine receptor 2A (HTR2A) small molecule agonists, cell-based qHTS assay (AID 1963587). Further: nearly all actives have a fitted effect of over 30% in size. The method, boiled down:
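Kinetic calcium-flux fluorescence (2 min, 1 sec intervals) after compound addition in agonist mode. HTR2A-CHO cells were cultured 18 h, then dye-loaded 1 h at 37 C.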

The target in assay [12] is Muscarinic acetylcholine receptor M1 (Homo sapiens) (UniProt P11229). Kind of assay: Cholinergic receptor muscarinic 1 (CHRM1) small molecule antagonists, cell-based qHTS assay (AID 1963588). Further: nearly all actives have a fitted effect of over 40% in size. In short, it runs like this: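 CHRM1-CHO calcium-flux assay, antagonist mode. Cells were seeded 18 h, dye-loaded 1 h at 37 C and given compound for 5 min at RT, then acetylcholine was added at 50nM. FDSS fluorescence was read 3 min; 15 concentrations, three runs.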
Sequence of Muscarinic acetylcholine receptor M1 (Homo sapiens) (P11229 whole entry, looked up): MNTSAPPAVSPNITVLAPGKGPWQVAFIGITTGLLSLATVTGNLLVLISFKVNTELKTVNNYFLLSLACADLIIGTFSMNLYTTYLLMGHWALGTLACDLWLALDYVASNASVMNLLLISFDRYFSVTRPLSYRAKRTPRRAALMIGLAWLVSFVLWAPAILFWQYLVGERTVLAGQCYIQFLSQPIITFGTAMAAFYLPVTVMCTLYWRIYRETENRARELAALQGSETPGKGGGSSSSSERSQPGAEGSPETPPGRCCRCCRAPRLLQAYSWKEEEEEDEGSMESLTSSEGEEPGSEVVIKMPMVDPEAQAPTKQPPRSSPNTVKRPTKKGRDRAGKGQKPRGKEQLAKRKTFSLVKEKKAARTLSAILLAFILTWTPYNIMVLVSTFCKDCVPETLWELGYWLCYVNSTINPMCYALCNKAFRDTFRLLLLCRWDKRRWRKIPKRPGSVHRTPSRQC

For assay [13] the target is unchanged. Kind of assay: Cholinergic receptor muscarinic 1 (CHRM1) small molecule agonists, cell-based qHTS assay (AID 1963589). Further: nearly all actives have a fitted effect of over 35% in size. In short, it runs like this:
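Each compound was tested at 15 concentrations across three independent runs on dye-loaded CHO cells stably expressing human CHRM1, reading intracellular calcium fluorescence kinetically at 1 sec intervals.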

The nature of assay [14]: cAMP Responsive Elements (CRE) small molecule agonists, cell-based qHTS assay (AID 1963590). In short, it runs like this: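 Cell line: CRE-bla HEK 293T; medium DMEM/10% dialyzed FBS/0.1 mM NEAA/1 mM pyruvate/25 mM HEPES; 3 h compound exposure; beta-lactamase FRET readout after 2 h substrate loading at RT.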
The nature of assay [15]: cAMP Responsive Elements (CRE) small molecule antagonists, cell-based qHTS assay (AID 1963591; active means well fitted inhibition curve with a large enough effect in the signal ratio in the repeat runs, not every such curve was filed as active; the % refers to the signal ratio). The method, boiled down:
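Inhibition of NKH477-driven (0.25 uM final) CRE-beta-lactamase signal in HEK293T cells, 3 h compound exposure at 37 °C, detected by FRET substrate fluorescence.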

In assay [16] the target is Beta-2 adrenergic receptor (Homo sapiens) (UniProt P07550). Kind of assay: Adrenergic beta2 receptor (ADRB2) small molecule antagonists, cell-based qHTS assay (AID 1963592). Further: series mostly up to about 92 µM; nearly all actives have a fitted effect of over 50% in size. The method, boiled down:
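Cells (CHO, stable ADRB2 overexpression) incubated 18-20hr at 37C; compounds added from DMSO; agonist mix (1nM isoproterenol, 100uM IBMX, 25uM Ro-20-1724) added; 0.5hr RT; d2-cAMP and anti-cAMP-cryptate added; 1hr RT; 665/615 nm read.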

Assay [17] deals with D(2) dopamine receptor (Homo sapiens) (UniProt P14416). Kind of assay: Dopamine D2 receptor (DRD2) small molecule agonists, cell-based qHTS assay (AID 1963594). Further: nearly all actives have a fitted effect of over 35% in size. The method, boiled down:
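cAMP accumulation in DRD2-HEK293 cells measured by HTRF after 1 h detection; compounds added 10 min before NKH477 (200nM […]) forskolin-analogue stimulation, 30 min at room temperature, with Ro20-1724 present at 0.1 mM final.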

The target is the same in assay [18]. The experiment in a line: Dopamine D2 receptor (DRD2) small molecule antagonists, cell-based qHTS assay (AID 1963595; active means well fitted inhibition curve with a large enough effect in the signal ratio in the repeat runs, with a control signal flat; the % refers to the signal ratio). The method, boiled down: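 Human DRD2 antagonist qHTS measuring cAMP by HTRF. The cells are exposed to compound for 10 min, then to NKH477 (200 nM) and quinpirole (12 nM) for 30 min at RT, with Ro20-1724 (0.1 mM) present throughout.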
The nature of assay [19]: p53 small molecule agonists, cell-based qHTS assay with rat liver microsomes: qHTS cell viability counter screen (AID 1963580). Further: nearly all actives have a fitted effect of over 45% in size. The method, boiled down: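 HCT-116 p53RE-bla, 4,000 cells/well, 5 h pre-incubation; cpd + rat liver microsomes 0.5 mg/mL + NADPH 0.5 mg/mL (final); 16 h, 37 C; CellTiter-Glo, 30 min RT; luminescence.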
Assay [20] concerns the target Beta-2 adrenergic receptor (Homo sapiens) (UniProt P07550). The experiment in a line: Adrenergic beta2 receptor (ADRB2) small molecule agonists, cell-based qHTS assay (AID 1963593).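 Further: CHO cells stably overexpressing human ADRB2.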 The method, boiled down: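 CHO cells stably over-expressing ADRB2 were plated overnight at 37C, then dosed with compounds plus a stimulation mix containing 100uM IBMX and 25uM Ro-20-1724 for 0.5hr at room temperature. cAMP was measured by HTRF competition, 1hr.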

Sequence of 5-hydroxytryptamine receptor 2A (Homo sapiens) (P28223 whole entry, looked up): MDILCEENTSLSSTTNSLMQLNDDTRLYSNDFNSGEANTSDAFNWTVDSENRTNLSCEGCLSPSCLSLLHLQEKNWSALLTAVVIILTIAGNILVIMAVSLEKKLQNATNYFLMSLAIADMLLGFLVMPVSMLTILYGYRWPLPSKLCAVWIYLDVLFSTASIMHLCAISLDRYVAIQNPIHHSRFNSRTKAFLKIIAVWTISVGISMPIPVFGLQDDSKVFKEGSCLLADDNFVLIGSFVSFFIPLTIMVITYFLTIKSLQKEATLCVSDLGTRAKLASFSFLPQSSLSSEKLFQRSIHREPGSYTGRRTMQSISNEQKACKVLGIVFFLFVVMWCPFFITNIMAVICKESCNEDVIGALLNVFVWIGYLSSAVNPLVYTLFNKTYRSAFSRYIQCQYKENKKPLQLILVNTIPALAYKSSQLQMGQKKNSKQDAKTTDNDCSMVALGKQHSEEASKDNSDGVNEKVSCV
Sequence of D(2) dopamine receptor (Homo sapiens) (P14416 whole entry, looked up): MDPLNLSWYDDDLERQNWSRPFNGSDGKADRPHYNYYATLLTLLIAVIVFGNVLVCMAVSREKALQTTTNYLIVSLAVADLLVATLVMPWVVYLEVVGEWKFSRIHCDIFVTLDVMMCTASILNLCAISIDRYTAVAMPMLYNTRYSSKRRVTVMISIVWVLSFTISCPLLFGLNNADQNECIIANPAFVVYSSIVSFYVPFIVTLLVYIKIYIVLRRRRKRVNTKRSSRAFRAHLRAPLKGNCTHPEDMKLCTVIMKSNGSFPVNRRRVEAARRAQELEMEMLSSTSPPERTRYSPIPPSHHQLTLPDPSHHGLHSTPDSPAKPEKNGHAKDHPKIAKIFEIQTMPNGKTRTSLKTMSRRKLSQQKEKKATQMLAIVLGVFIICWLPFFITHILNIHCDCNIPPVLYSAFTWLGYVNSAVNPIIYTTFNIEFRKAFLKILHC
Sequence of Beta-2 adrenergic receptor (Homo sapiens) (P07550 whole entry, looked up): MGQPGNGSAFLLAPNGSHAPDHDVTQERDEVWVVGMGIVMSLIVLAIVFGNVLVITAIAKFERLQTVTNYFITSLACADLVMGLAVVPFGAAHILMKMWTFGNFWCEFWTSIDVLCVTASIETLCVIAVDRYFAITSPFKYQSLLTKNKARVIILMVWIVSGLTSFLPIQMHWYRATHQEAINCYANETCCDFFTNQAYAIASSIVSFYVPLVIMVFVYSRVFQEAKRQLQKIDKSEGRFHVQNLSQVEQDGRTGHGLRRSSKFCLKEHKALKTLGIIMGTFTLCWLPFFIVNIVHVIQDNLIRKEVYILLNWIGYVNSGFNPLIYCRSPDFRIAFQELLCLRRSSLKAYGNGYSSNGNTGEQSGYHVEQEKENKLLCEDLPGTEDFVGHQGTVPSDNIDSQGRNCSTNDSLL

`c1ccc2c(c1)ccc1c3ccccc3ccc21`: the Potency entry in assay [1], in assay [2], in [3], in [4], in assay [5] and in assay [6] was “inactive” throughout. The Potency result in [7], in assay [8], in assay [9], in [10], in assay [11] and in assay [12] was “inactive” throughout. The Potency result in assay [13], in assay [14], in assay [15], in [16], in [17] and in [18] was “inactive” each time.

On to `O=C(O)Cc1cc(I)c(Oc2ccc(O)c(I)c2)c(I)c1`, for which the Potency entry in [1], in [2], in [3], in [4], in assay [5] and in [6] was “inactive” each time. Moreover, the Potency entry in assay [7], in assay [19], in assay [10], in [12], in assay [13] and in assay [16] was “inactive” in each case. Further, the Potency result in assay [17] is “inactive”. Moreover, the Potency in assay [9] was 11.5 µM (active).

Turning to `C[C@@H]1C[C@H]2O[C@@]3(O[C@@H]2C(C)(C)O)[C@H](O)[C@@]2(C)[C@@H]4CC[C@H]5C(C)(C)[C@@H](O[C@@H]6OC[C@@H](O)[C@H](O)[C@H]6O)CC[C@@]56C[C@@]46CC[C@]2(C)[C@@H]13`, the Potency result in assay [1], in assay [2], in assay [3], in assay [4], in assay [5] and in assay [6] was “inactive” throughout. For the same compound, the Potency result in assay [7], in [19], in [8], in assay [11], in assay [12] and in assay [13] was “inactive” in each case. The Potency entry in assay [16], in assay [17] and in assay [18] was “inactive” throughout.

On to `CN(C)CCCN1c2ccccc2Sc2ccc(Cl)cc21`, for which, in [1], the Potency is 54.5 µM (active). The Potency result in assay [2], in assay [3], in assay [4], in assay [5], in assay [6] and in [7] was “inactive” in each case. Besides, the Potency result in assay [19], in assay [16] and in assay [17] was “inactive” each time.

Turning to `CC(CN)CCCN` (configuration not stated), the Potency entry in assay [1], in [2], in assay [3], in assay [4], in assay [5] and in assay [6] was “inactive” in each case. Further, the Potency entry in assay [7], in assay [19], in assay [9], in [10], in assay [11] and in [12] was “inactive” each time. The Potency result in [13], in assay [14], in assay [15], in assay [16], in assay [17] and in assay [18] was “inactive” in each case.

Turning to `CN(CCCN1c2ccccc2CCc2ccccc21)CC(=O)c1ccc(Cl)cc1`, the Potency result in assay [1], in assay [2], in [3], in assay [4], in assay [5] and in [6] was “inactive” throughout. Moreover, the Potency result in assay [7], in assay [19], in [11], in assay [13], in assay [14] and in assay [15] was “inactive” in each case. Besides, the Potency result in assay [16], in [17] and in assay [18] was “inactive” throughout.

For `c1ccc(-c2ccccn2)nc1`, the Potency entry in assay [1], in assay [2], in [3], in [4], in assay [5] and in [6] was “inactive” throughout. The Potency result in assay [7], in assay [19], in [8], in assay [10], in assay [11] and in [12] was “inactive” each time. Moreover, the Potency entry in assay [14], in assay [15], in assay [16], in [20], in [17] and in [18] was “inactive” each time.

Consider `CN1CCCN=C1/C=C/c1cccs1`, for which the Potency result in assay [1], in assay [2], in [3], in assay [4], in [5] and in [6] was “inactive” each time. In addition, the Potency result in assay [7], in [19], in assay [8], in assay [10], in assay [11] and in assay [12] was “inactive” in each case. In addition, the Potency result in [13], in [14], in assay [15], in [16], in assay [20] and in assay [17] was “inactive” throughout. Further, the Potency entry in [18] is “inactive”.
